From PubChem BioAssay (NCATS)
Records with an inconclusive call do not appear. Where a call stands in place of a potency, no number is given. Activity calls are given as the source filed them. Unless noted, calls follow the shape of the dose curve; as a rule, active = well fitted curve in the direction sought with a large enough effect; inconclusive = small, poorly fitted or top-dose-only effect, or another doubt; inactive = no such curve, though single readings can be large; an effect the other way counts as inactive or inconclusive.

Legend:
[1] = A High-Content qHTS Against Drug Library for the Identification of Small Molecules that Inhibit DYT1 Early Onset Primary Dystonia-Associated Cell Pathology (AID 1645839; calls by dose curve; also: series mostly up to about 46 µM)
Procedure, shortened: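 Flp-In T-REx 293 cells with tetracycline-inducible EGFP-delE hTOR1A (WT EGFP-hTOR1A as reference), 800 cells/well; compound added with tetracycline, 48 h at 37 C. Fixed, permeabilized cells imaged; %pathology (punctate TorsinA) primary, cell count counterscreen.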

[2] = biological target: Cytochrome P450 2D6 (Homo sapiens) (UniProt P10635); experiment: Cytochrome P450 family 2 subfamily D member 6 (CYP2D6) small molecule antagonists: luciferase biochemical (cell-free) qHTS assay (AID 1645840; active = well fitted curve in the direction sought with a large enough effect in the repeat runs; an effect the other way counts as inactive or inconclusive; also: nearly all actives have a fitted effect of over 55% in size; also: potency is read from the fitted curve at half-maximal effect)
Cytochrome P450 2D6 (Homo sapiens), sequence (P10635 whole entry, looked up): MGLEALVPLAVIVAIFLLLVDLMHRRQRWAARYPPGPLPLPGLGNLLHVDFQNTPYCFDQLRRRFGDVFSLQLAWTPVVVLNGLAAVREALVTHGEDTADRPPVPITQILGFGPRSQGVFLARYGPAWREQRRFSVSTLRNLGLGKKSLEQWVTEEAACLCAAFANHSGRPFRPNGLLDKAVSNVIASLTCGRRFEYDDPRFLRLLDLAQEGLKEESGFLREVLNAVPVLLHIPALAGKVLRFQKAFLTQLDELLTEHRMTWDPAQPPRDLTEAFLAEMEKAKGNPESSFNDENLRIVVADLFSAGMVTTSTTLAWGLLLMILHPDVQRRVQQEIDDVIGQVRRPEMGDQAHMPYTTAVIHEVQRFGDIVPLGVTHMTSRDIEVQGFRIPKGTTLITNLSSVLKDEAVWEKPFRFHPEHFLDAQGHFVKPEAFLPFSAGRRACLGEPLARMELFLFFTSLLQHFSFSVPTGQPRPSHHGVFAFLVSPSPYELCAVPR
Procedure, shortened: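 P450-Glo luminescent screen: recombinant CYP2D6 enzyme–proluciferin substrate mix preincubated with compound 10 min at room temperature, then NADPH regeneration added for 1 h at room temperature. Detection reagent added for 20 min; luciferin light read as relative luminescence units.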

[3] = biological target: Cytochrome P450 2C9 (Homo sapiens) (UniProt P11712); experiment: Cytochrome P450 family 2 subfamily C member 9 (CYP2C9) small molecule antagonists: luciferase biochemical (cell-free) qHTS assay (AID 1645842; active = well fitted curve in the direction sought with a large enough effect in the repeat runs; an effect the other way counts as inactive or inconclusive; also: nearly all actives have a fitted effect of over 55% in size; also: potency is read from the fitted curve at half-maximal effect)
Cytochrome P450 2C9 (Homo sapiens), sequence (P11712 whole entry, looked up): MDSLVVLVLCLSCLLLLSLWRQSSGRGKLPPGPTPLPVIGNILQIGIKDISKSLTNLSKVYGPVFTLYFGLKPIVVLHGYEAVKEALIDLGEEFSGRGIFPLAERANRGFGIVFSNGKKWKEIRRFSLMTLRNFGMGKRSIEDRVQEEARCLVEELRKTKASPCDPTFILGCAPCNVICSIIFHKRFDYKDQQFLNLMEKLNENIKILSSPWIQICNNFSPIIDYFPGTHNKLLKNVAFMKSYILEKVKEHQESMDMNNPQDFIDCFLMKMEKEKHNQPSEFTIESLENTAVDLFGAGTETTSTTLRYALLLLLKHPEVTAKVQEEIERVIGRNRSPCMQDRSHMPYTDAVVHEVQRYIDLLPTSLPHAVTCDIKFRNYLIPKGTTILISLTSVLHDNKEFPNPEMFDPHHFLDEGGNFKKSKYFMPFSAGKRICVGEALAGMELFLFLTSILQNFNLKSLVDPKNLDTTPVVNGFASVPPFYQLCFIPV
Procedure, shortened: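 Luminescence, after 20 min with luciferin detection reagent, reflected CYP2C9 turnover during a 1 h NADPH-driven reaction at 37C. Enzyme-substrate mix contained 0.4% bovine serum albumin and was preincubated with compound 10 min at room temperature.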

[4] = Primary qHTS for inhibitors of nuclear receptor binding SET domain protein 2 (NSD2) in an isogenic RCH-ACV NSD2 p.E1099K mutant (9B) (AID 1645876); also: nearly all actives have a fitted effect of over 70% in size
[5] = Primary qHTS for inhibitors of nuclear receptor binding SET domain protein 2 (NSD2) in an RCH-ACV wild type WT cells (2C) (AID 1645877); also: nearly all actives have a fitted effect of over 70% in size; also: potency is read from the fitted curve at half-maximal effect
[6] = biological target: Glutathione peroxidase 1 (Homo sapiens) (UniProt P07203); experiment: Primary qHTS Assay for Inhibitors of Recombinant Selenoprotein Glutathione Peroxidase 1 (GPX1) (AID 1845191); also: nearly all actives have a fitted effect of over 65% in size
Glutathione peroxidase 1 (Homo sapiens), sequence (P07203 whole entry, looked up): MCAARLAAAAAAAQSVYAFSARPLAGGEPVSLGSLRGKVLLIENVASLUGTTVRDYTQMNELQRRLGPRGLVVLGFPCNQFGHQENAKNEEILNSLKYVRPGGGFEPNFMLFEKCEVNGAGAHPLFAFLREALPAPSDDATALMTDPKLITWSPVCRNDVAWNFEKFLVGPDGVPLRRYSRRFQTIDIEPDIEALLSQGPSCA
Procedure, shortened: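 GR-coupled assay: compounds preincubated 30 min at room temperature with GPX1, then reaction started with CHP; final 10 nM GPX1, 1 mM GSH, 0.5 mM CHP, 0.5 mM NADPH, 100 nM GR, 0.01% BSA, pH 7.5 Tris buffer. NADPH fluorescence (340/450 nm) read at 0 and 15 min.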

[7] = NCATS anti-infectives library activity on HEK293 viability as a counter-qHTS vs the C. elegans viability qHTS (AID 1745854);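 also: HEK293 cells exposed to compounds for 24 hr before the viability read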
Procedure, shortened: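 HEK293 cells (1,500/well) exposed 24 hr at 37C to 1:5 titrations, up to 41.7 uM final; counter-screen to a C. elegans viability qHTS. Viability by CellTiter-Glo luminescence after 10 min at room temperature; digitonin as control.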

[8] = HepG2 viability counterscreen (readout 2: ATP content) against the NCATS DSHEA and TCM libraries (AID 1794840);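 also: HepG2 cells exposed to substances for about 24 h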
Procedure, shortened: (§1)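 Cytotoxicity was assessed in HepG2 cells plated at 1,000 cells/well and exposed for about 24 hours to a concentration series. Protease activity and ATP content were measured sequentially in each well.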

[9] = HepG2 viability counterscreen (readout 1: protease activity) against the NCATS DSHEA and TCM libraries (AID 1794841);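 also: cells exposed to compounds for about 24 h before the protease read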
Procedure, shortened: as §1

CC(=O)Oc1cccc(O)c1
Potency [1]: inactive | Potency [2]: inactive | Potency [3]: inactive | Potency [4]: inactive | Potency [5]: inactive | Potency [6]: inactive

CN1C(C)(C)CCCC1(C)C
Potency [1]: inactive | Potency [2]: 3.89 µM (active) | Potency [4]: inactive | Potency [5]: inactive

C[C@]1(Cn2ccnn2)[C@H](C(=O)O)N2C(=O)C[C@H]2S1(=O)=O
Potency [1]: inactive | Potency [2]: inactive | Potency [3]: inactive | Potency [4]: inactive | Potency [5]: inactive | Potency [6]: inactive

C=CCOc1ccccc1OCC(O)CNC(C)C (stereo not drawn)
Potency [1]: inactive | Potency [2]: 13.8 µM (active) | Potency [3]: inactive | outcome [7]: inactive

CC(=O)OCC(=O)[C@@]1(O)CC[C@H]2[C@@H]3CCC4=CC(=O)C=C[C@]4(C)[C@@]3(F)[C@@H](O)C[C@@]21C
Potency [1]: inactive | Potency [2]: inactive | Potency [3]: inactive | Potency [5]: 0.0211 µM (active) | Potency [6]: inactive

O=C(/C=C/c1ccc(O)c(O)c1)O[C@@H]1C[C@@](OC(=O)/C=C/c2ccc(O)c(O)c2)(C(=O)O)C[C@@H](O)[C@@H]1O
Potency [1]: inactive | Potency [2]: inactive | Potency [3]: inactive | outcome [8]: inactive | outcome [9]: inactive

OC[C@@H](O)[C@@H](O)[C@H](O)[C@H](O)CO
Potency [1]: inactive | Potency [2]: inactive | Potency [3]: inactive | Potency [6]: inactive

O=C(O)CNC(=O)c1ccccc1I
Potency [1]: inactive | Potency [2]: inactive | Potency [3]: inactive | Potency [6]: inactive

O=C(O)COC(=O)Cc1ccccc1Nc1c(Cl)cccc1Cl
Potency [1]: inactive | Potency [2]: inactive | Potency [3]: 17.4 µM (active) | Potency [4]: inactive | Potency [5]: inactive | Potency [6]: inactive

NC(=O)c1ccc([N+](=O)[O-])cc1Cl
Potency [1]: inactive | Potency [2]: inactive | Potency [3]: inactive | Potency [6]: inactive

C[C@@H]1O[C@@H](OC[C@H]2O[C@@H](Oc3c(-c4ccc(O)c(O)c4)oc4cc(O)cc(O)c4c3=O)[C@H](O)[C@@H](O)[C@@H]2O)[C@H](O)[C@H](O)[C@H]1O
Potency [1]: inactive | Potency [2]: inactive | Potency [3]: inactive | Potency [4]: inactive | Potency [5]: inactive | Potency [6]: inactive

CCN1CC(CCN2CCOCC2)C(c2ccccc2)(c2ccccc2)C1=O (stereo not drawn)
Potency [1]: inactive | Potency [2]: 0.436 µM (active) | Potency [3]: inactive | Potency [6]: inactive

CC1(C)S[C@@H]2[C@H](NC(=O)C(C(=O)O)c3ccccc3)C(=O)N2[C@H]1C(=O)O (stereo partly drawn)
Potency [1]: inactive | Potency [2]: inactive | Potency [3]: inactive | Potency [4]: inactive | Potency [6]: inactive

CCCC(O)C(CC)CO (stereo not drawn)
Potency [1]: inactive | Potency [2]: inactive | Potency [3]: inactive | Potency [4]: inactive | Potency [5]: inactive | Potency [6]: inactive

Nc1ccc(C(=O)Oc2ccccc2)c(O)c1
Potency [1]: inactive | Potency [2]: inactive | Potency [4]: inactive | Potency [5]: inactive
